# Sampled rows, rich in hits. Any-hit rate of the full collection: about 6.8%.
# NS3h inh CB: HCV NS3 helicase inhibitors, primary screen, biochemical, fluorescence polarization, ChemBridge library | NS3h Cy5-dT15 DNA binding | inhibition, % at 100 µM | hit rate 1.6% among 16,000 | AID 687043, 2013;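 active = inhibition above the average over every tested compound plus 3 SD, cut at about 40% in these data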
# Cy5 interf NS3h: Cy5 fluorescence quenchers or enhancers, artefact control for HCV NS3 helicase inhibitor project, biochemical, ChemBridge library, Cy5 readout; Cy5-dT15 DNA with NS3h, fluorescence interference; actives lie on both sides; signal over control mean, under 1 quenches; hit rate 6% among 16,000; AID 720488, 2013; fluorescence interference ratio at 100 µM;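 active = compound fluorescence over control fluorescence at most 0.8, a quencher, or at least a set upper limit, an enhancer; inactive = ratio between 0.8 and the set upper limit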
# HCV NS3h conf: HCV NS3 helicase inhibitors, retest, confirmation, biochemical, fluorescence polarization, ChemBridge library; shares compounds with NS3h inh CB; NS3h binding to Cy5-dT15 DNA; inhibition, % at 100 µM; hit rate 20% among 240; AID 720485, 2013;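 active = percent inhibition of 50% or more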
# SSB FP counter: E. coli SSB-DNA binding inhibitors, counter-screen for HCV NS3 helicase inhibitor project, biochemical, fluorescence polarization, selected ChemBridge compounds. shares compounds with NS3h inh CB. E. coli SSB binding Cy5-dT15. inhibition, % at 100 µM. hit rate 40% among 240. AID 720486, 2013;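 active = inhibition of at least 50%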;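 also: displacers lower Cy5 polarization so higher inhibition means more SSB displaced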
# Target sequence (P0AGE0 whole entry, looked up): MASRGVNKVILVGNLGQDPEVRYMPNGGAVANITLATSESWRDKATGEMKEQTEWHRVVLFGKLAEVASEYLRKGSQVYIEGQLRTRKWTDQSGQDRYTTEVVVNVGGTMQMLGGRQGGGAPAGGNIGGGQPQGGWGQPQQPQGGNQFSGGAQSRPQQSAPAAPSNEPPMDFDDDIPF
# Cy5 SSB interf: Cy5 fluorescence interference with SSB-bound oligo, artefact control for HCV NS3 helicase inhibitor project, biochemical, E. coli SSB, selected ChemBridge compounds | shares compounds with NS3h inh CB | Cy5-dT15/E. coli SSB fluorescence interference; actives lie on both sides | fluorescence interference ratio at 100 µM | hit rate 8% among 240;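 active = fluorescence interference ratio at or above 1.2, signal boosting, or at or below 0.8, signal quenching; inactive = ratio between 0.8 and 1.2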;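 also: ratio of compound well signal to mean negative control signal so 1 means no effect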
# Cy5 fluor confirm: Cy5-DNA-NS3h complex fluorescence interference, confirmation, artefact control for HCV NS3 helicase inhibitor project, biochemical, ChemBridge library; fluorescence interference ratio at 100 µM, hits read low; shares compounds with NS3h inh CB; hit rate 44% among 240; Cy5-dT15 DNA/NS3h fluorescence interference counterscreen;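 active = fluorescence interference ratio at or below 0.8 quencher or at or above a set limitenhancer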;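 also: ratio of compound fluorescence to mean of negative controls so 1 means no interference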
# Numbers without * were called inactive; · = no result given.
SMILES,NS3h inh CB,Cy5 interf NS3h,HCV NS3h conf,SSB FP counter,Cy5 SSB interf,Cy5 fluor confirm
O=C1c2ccccc2C(=O)N1CCCCN(C(=O)c1cccc([N+](=O)[O-])c1)c1ccc(F)cc1F,11,0.95,·,·,·,·
C#Cc1cccc(N2C(=O)c3c(Br)c(Br)c(Br)c(Br)c3C2=O)c1,1,1.1,·,·,·,·
CCOC(=O)CCc1nc2ccc(O)cc2[nH]1,3,1.1,·,·,·,·
COc1ccc(CC(=O)NCC2CCCO2)cc1OC (centres undefined),1,1.1,·,·,·,·
NC(=O)c1ccc(NC(=O)c2ccccc2[N+](=O)[O-])cc1,-7,0.97,·,·,·,·
N#Cc1ccccc1N=C1C(=O)Nc2ccccc21,4,1.1,·,·,·,·
N#Cc1c(N)c(C#N)c(-c2ccco2)c2c1CCCC2,32,0.96,17,21,0.98,0.92
CCOC(=O)C1=C(c2ccccc2)NC(=S)NC1c1cccc(OC)c1OC (centres undefined),3,0.92,·,·,·,·
Cc1ccc(OCc2nnc(NC(=O)Nc3ccccc3)s2)c(C)c1,4,1,·,·,·,·
Cc1ccc(N2C(=O)C=CC2=O)cc1[N+](=O)[O-],75*,0.96,61*,9,0.94,0.94
O=Cc1ccc(OCC(O)Cn2c3ccccc3c3ccccc32)cc1 (centres undefined),15,0.87,·,·,·,·
COC(=O)c1ccc(NC(=S)NC(=O)c2ccc(OC)cc2)cc1,21,0.95,·,·,·,·
Cc1ccc(N2C(=O)/C(=C/c3cc(C)n(C)c3C)C(=O)NC2=S)c(C)c1,12,1,·,·,·,·
Nc1c(Cl)cc(N2C(=O)C=CC2=O)cc1Cl,54*,0.96,62*,15,0.9,0.88
O=C(Nc1ccc(Cl)c(Cl)c1)C1CC(=O)N(c2cccc([N+](=O)[O-])c2)C1 (centres undefined),39,1.1,0,14,0.97,0.94
COc1ccc(/C=C/C(=O)c2ccc(Cl)cc2)c(OC)c1,4,0.97,·,·,·,·
COc1ccc(-c2nnc(Nc3ccc4c(c3)nc(C)n4C)c3ccccc23)cc1,5,0.93,·,·,·,·
O=C1NC(=O)N(c2ccc(Cl)cc2)C(=O)/C1=C/c1cc(I)c(O)c([N+](=O)[O-])c1,78*,1,43,92*,0.92,0.96
O=C(Nc1ccc(Cl)cc1)c1ccc2c(c1)OCCO2,27,1.1,62*,76*,1.1,0.96
O=C(Nc1ccc(F)cc1)c1ccc(-c2ccccc2)cc1,16,1.1,·,·,·,·
CC[n+]1ccccc1/C=C\c1ccc(O)cc1,5,1.1,·,·,·,·
CN(C1=NC(=O)/C(=C\c2ccc(F)cc2)S1)c1ccc(O)cc1,12,1.1,·,·,·,·
O=C(Nc1cccc(Oc2ccc(C(=O)O)c(C(=O)O)c2)c1)c1ccc(-c2ccccc2)cc1,52*,1.1,16,19,0.9,0.74*
O=C(COc1ccc(I)cc1)N/N=C\c1ccc(-c2ccc([N+](=O)[O-])cc2)o1,5,0.94,·,·,·,·
O=C1NC(=O)N(c2ccc(Cl)cc2)C(=O)/C1=C/c1ccc(O)c(Cl)c1,74*,1,21,34,0.97,0.86
SMILES,NS3h inh CB,Cy5 interf NS3h,HCV NS3h conf,SSB FP counter,Cy5 SSB interf,Cy5 fluor confirm
CCc1nn2c(N)c(C=C3C=CC(=O)C=C3)c(=O)nc2s1,3,1,·,·,·,·
CN(C)c1ccc(NC(=O)N2CCOCC2)cc1,157*,2.1*,55*,82*,1.1,0.95
Cc1cccc(C(=O)N2N=C(c3ccc(F)cc3)CC2(O)C(F)(F)F)c1 (centres undefined),2,0.91,·,·,·,·
O=C(Oc1ccc(Cl)cc1)c1ccccc1,54*,1.2,50*,60*,1.2,1.2*
COc1ccc(N2C(=O)C=CC2=O)cc1,84*,0.77*,49,0,1,0.77*
COc1ccc(-c2cc(-c3ccccc3)n[nH]2)c(O)c1,43*,1.3*,7,11,0.93,0.73*
Cc1cc(-c2ccccc2)nc2cc(C(=O)Nc3ccc(Cl)cc3)nn12,6,0.93,·,·,·,·
COCCNC(=O)C(=O)Nc1ccccc1OC,-10,0.95,·,·,·,·
Cc1ccc(Nc2nc(-c3ccc(-c4ccccc4)cc3)cs2)cc1,-6,0.98,·,·,·,·
Cc1ccsc1/C=C1\SC(=S)N(C2CCS(=O)(=O)C2)C1=O (centres undefined),68*,1.3*,4,17,0.91,0.72*
Cc1cc(Nc2cc(Cl)cc(Cl)c2)n2ncnc2n1,-1,0.91,·,·,·,·
COc1ccccc1/C=N\N=C1/NC(=O)C(CC(=O)Nc2cccc(C)c2C)S1 (centres undefined),15,1,·,·,·,·
Cc1ccc(C(=O)O)cc1-n1c(C)ccc1C,82*,1.4*,89*,89*,1,0.81
CCN(CC)c1ccc(/C=C2\C(=O)NC(=O)N(Cc3ccccc3)C2=O)c(OC)c1,79*,3*,36,48,2.2*,1.7*
O=C(C#Cc1ccc([N+](=O)[O-])cc1)c1ccccc1,-6,0.9,·,·,·,·
COc1cc(CN2CCN(Cc3cc(OC)ccc3OC)CC2)cc(OC)c1,1,1.1,·,·,·,·
O=C(CCCN1C(=O)/C(=C\c2cccc(Br)c2)SC1=S)Nc1ccc(F)cc1,3,1.1,·,·,·,·
Cc1ccc(NC(=O)COc2ccc(Cl)cc2Cl)cc1C,29,1.1,·,·,·,·
O=C(Nc1cccc(I)c1)c1cc2ccccc2oc1=O,8,0.96,·,·,·,·
O=C(O)CN1C(=O)/C(=C/c2ccccc2OCc2ccc([N+](=O)[O-])cc2)SC1=S,24,1.1,·,·,·,·
CCOC(=O)C1=C(C)N=c2s/c(=C\c3ccc([N+](=O)[O-])o3)c(=O)n2C1c1cccs1 (centres undefined),8,1,·,·,·,·
O=C(NCCCNc1ccc([N+](=O)[O-])cc1Cl)c1cccnc1,0,0.97,·,·,·,·
COc1cc(C=C2C(=O)N(C)C(=O)N(C)C2=O)ccc1OCc1ccccc1Cl,5,1,·,·,·,·
O=C1CCC(C(=O)c2ccccc2)C(O)=C1C=NCCO (centres undefined),1,1.1,·,·,·,·
O=C1C=CC(=O)N1c1ccc(Br)cc1[N+](=O)[O-],79*,0.95,70*,8,0.94,0.92
Cc1ccccc1-n1c(O)c(C=C2C=CC=N2)c(=O)[nH]c1=S,63*,0.75*,58*,140*,0.72*,0.74*
Cc1nc(NC(=O)c2ccccc2)sc1-c1csc(Nc2cccc(C(=O)O)c2)n1,37,0.8*,-1,22,0.93,0.73*
COc1ccc(NC(=O)CN(c2cccc([N+](=O)[O-])c2)S(=O)(=O)c2ccccc2)cc1,-2,1,·,·,·,·
O=[N+]([O-])c1ccc(S(=O)(=O)Nc2ccccc2CO)cc1,7,1,·,·,·,·
O=C(O)C1Nc2c(Cl)cc(Cl)cc2C2C=CCC12 (centres undefined),97*,0.87,57*,104*,0.9,0.75*

# Screens from PubChem BioAssay.
